For 28 compounds, growth results are on record in PubChem BioAssay (NCI).

About 83,000 compounds went through this panel and 20% of them were active in at least one assay; those are over-represented in the sample as a whole.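 Step 1: grow cells in 96-well plates. Step 2: add test compound at a single concentration. Step 3: incubate 48 h. Step 4: record percent growth.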 A number with no mark means an inactive call. Calls of active or inactive are those of the source. Rule for the calls: active = growth percent below 10; inactive = the rest.

Common to all, as to assay: NCI-60 one-dose screen, 48 h (100 = growth as untreated, 0 = no growth, -100 = all killed)
Common to all, as to conditions: 10 µM unless noted

The subject of experiment [1] is HCT-15 colon.
Experiment [2] relates to HT29 colon.
Experiment [3] has as its system SNB-75 CNS.
The test system of experiment [4] is SNB-19 CNS.
The subject of experiment [5] is U251 CNS.
Experiment [6] has as its system PC-3 prostate.
In experiment [7] the test system is SK-MEL-5 melanoma.
In experiment [8] the test system is UACC-62 melanoma.
The test system of experiment [9] is SK-MEL-28 melanoma.

For `Nc1c(Cl)cc(N=Nc2ccccc2)cc1Cl`, the growth in experiment [1] was 93%; in [2], 100%; in experiment [3] it was 74%; in experiment [4], 100%; in experiment [5], 94.5%; in [6], 96.2%. Besides, the growth was 94.3% in experiment [7], 57.5% in [8] and 106% in experiment [9].
As to `CC(C)/C=C/CC[C@](C)(O)[C@H]1CC[C@]2(C)[C@@H]1CC[C@@H]1[C@@]3(C)C/C(=C/c4cccc(C(F)(F)F)c4)C(=O)C(C)(C)[C@@H]3CC[C@]12C`, the growth was 90.6% in [1]; 97.3% in experiment [2]; 62.8% in [3]; 92.2% in experiment [4]; 92.6% in experiment [5]; 79.5% in experiment [6]. Also, the figures for the growth in [7], in experiment [8] and in [9] were 97.6%, 81.8% and 105%, respectively.
On to `N#C/C(=C\c1ccc(-c2cccc(C(F)(F)F)c2)o1)c1nc(-c2ccco2)cs1`, for which the growth in [1] was 71.7%; in experiment [2], 99.8%; in experiment [3], 82.2%; in [4] it was 93.8%; in experiment [5] it was 96.4%; in experiment [6] it was 90%. The growth in experiment [7] is 88.1%; in [8], 78.1%; in [9] it was 97.7%.
As to `NC1(N)C=CC2=C(C=C1)C1(N)C3=C(C=CC(N)(N)C=C3)N2C2(N)C3=C(C=CC(N)(N)C=C3)N1C1=C2C=CC(N)(N)C=C1`, the growth in experiment [1] was 94.7%; in experiment [2] it was 94.4%; in [3], 93.9%; in experiment [4] it was 101%; in [5], 83.3%; in experiment [6], 72.2%. Also, the growth in experiment [7] was 75%; in [8], 81.5%; in experiment [9], 99.1%.
Turning to `CC1(C)CC[C@]2(C(=O)NCCNCCN)CC[C@]3(C)C(=CC[C@@H]4[C@@]5(C)CCC(=O)C(C)(C)[C@@H]5CC[C@]43C)[C@@H]2C1`, the growth was 27% in experiment [1]; -2.78% (active) in experiment [2]; 69.8% in [3]; 56.1% in experiment [4]; -69.7% (active) in experiment [5]; 40.9% in [6]. The growth in experiment [7] is 87.6%; in experiment [8], -89.3% (active); in [9] it was 38.6%.
On to `N#C/C(=C\c1ccc(-c2ccc(F)cc2)o1)c1nc(-c2ccco2)cs1`, for which the growth in [1] is 84.5%; in experiment [2], 98.7%; in experiment [3] it was 88.9%; in experiment [4], 101%; in [5], 97.3%; in [6], 93.3%. Besides, the growth in experiment [7] is 92.8%; in experiment [8], 87.1%; in [9], 114%.
Turning to `OCC1OC(n2cnc3c(Cl)ncnc32)CC1O` (configuration not stated), the growth in [1] was 95.6%; in experiment [2], 107%; in [3], 102%; in experiment [4], 96.1%; in experiment [5] it was 99.2%; in [6], 88.9%. In addition, the growth in experiment [7] was 106%; in experiment [8], 101%; in experiment [9] it was 110%.
For `Cc1ccc2c(c1)c(-c1nc(-c3c[nH]c4ncccc34)cs1)cn2C`, the growth in experiment [1] was 86.5%; in experiment [2], 69%; in [3], 91.2%; in experiment [4] it was 107%; in experiment [5] it was 98.6%; in experiment [6] it was 85.7%. Also, the figures for the growth in [7], in [8] and in [9] were 98.8%, 94.5% and 109%, respectively.
On to `COc1ccc(CCN2C(=O)C(C)(C)SC2=S)cc1OC`, for which the growth in experiment [1] is 101%; in experiment [2] it was 105%; in experiment [3] it was 76.8%; in experiment [4] it was 96.4%; in experiment [5] it was 100%; in experiment [6], 98.4%. Also, the growth in experiment [7] was 99.5%; in [8], 92.7%; in experiment [9], 102%.
On to `C=C(C)[C@@H]1CC[C@]2(C)CC[C@]3(C)[C@H](CC[C@@H]4[C@@]5(C)CCCNC(C)(C)[C@@H]5CC[C@]43C)[C@@H]12`, for which the growth in experiment [1] was 19.2%; in experiment [2] it was 3.37% (active); in [3] it was 85.9%; in experiment [4], 96.3%; in experiment [5] it was 11.9%; in [6], 78.9%. The growth in experiment [7] is 98.4%; in experiment [8], 105%; in experiment [9], 105%.
In the case of `Oc1cccc2oc(=S)[nH]c12`, the growth is 102% in [1]; 113% in [2]; 86.4% in experiment [3]; 106% in experiment [4]; 109% in experiment [5]; 111% in experiment [6]. Moreover, the growth in experiment [7] is 105%; in [8], 101%; in experiment [9], 104%.
As to `CN1CCN(CCOc2ccc(-c3cnc4c(-c5cccc(F)c5)cnn4c3)cc2)CC1`, the growth was 2.6% (active) in [1]; 4.57% (active) in experiment [2]; 88.1% in experiment [3]; 83.9% in experiment [4]; 46.6% in experiment [5]; 51.2% in experiment [6]. In addition, the values for the growth in [7], in experiment [8] and in [9] were 72%, 78.3% and 92.1%, respectively.
Take `N#C/C(=C\c1ccc(-c2ccc(Cl)cc2)o1)c1nc(-c2ccco2)cs1`: the growth in [1] was 86.3%; in [2], 102%; in experiment [3] it was 86.5%; in [4], 93.4%; in experiment [5] it was 96.9%; in experiment [6] it was 92.8%. In addition, the growth in [7] was 91.1%; in experiment [8] it was 79.7%; in experiment [9], 97.5%.
Turning to `O=C1/C(=C\c2ccco2)SC(=S)N1CCc1ccc(O)cc1`, the growth is 92.7% in [1]; 114% in experiment [2]; 78.5% in experiment [3]; 95.6% in experiment [4]; 96.7% in experiment [5]; 97.5% in [6]. In addition, the growth in experiment [7] was 97.4%; in [8] it was 85.3%; in experiment [9], 98.3%.
With `Cc1ccc(Cc2cnc(NC(=O)/C=C/c3cccc(C)c3)s2)cc1`, the growth in [1] was 7.04% (active); in experiment [2], 0.0384% (active); in experiment [3], -23.6% (active); in experiment [4], 13.4%; in experiment [5], 9.32% (active); in experiment [6] it was 30.3%. In addition, the values for the growth in experiment [7], in [8] and in experiment [9] were 12.6%, 16.3% and 50.3%, respectively.
Regarding `CN(C)c1cccc2[nH]c(-c3[nH]ncc3Nc3ccnc(N)n3)nc12`, the growth in [1] was -17.1% (active); in experiment [2], 0.0531% (active); in [3], -68.7% (active); in experiment [4], -3.76% (active); in experiment [5], -50.1% (active); in experiment [6], 5.95% (active). For the same compound, the growth is -98.9% (active) in experiment [7], -85.1% (active) in [8] and -57.3% (active) in [9].
As to `O=[N+]([O-])c1ccc(/C=N\Nc2ccccc2)cc1`, the growth was 65.5% in [1]; 96.8% in [2]; 81.8% in experiment [3]; 104% in experiment [4]; 72% in [5]; 69% in [6]. The growth is 98.1% in [7], 3.85% (active) in experiment [8] and 97.5% in experiment [9].
With `CN(C)c1ccc(N)c2ccccc12`, the growth in experiment [1] is -82.9% (active); in experiment [2], 70.5%; in experiment [3] it was 101%; in experiment [4] it was 66.7%; in [5], 64.3%; in experiment [6], 32.1%. Also, the growth is -99.4% (active) in experiment [7], -6.64% (active) in [8] and 56.6% in [9].
`CCN1CCN(C(=O)[C@]23CCC(C)(C)C[C@H]2C2=CC[C@@H]4[C@@]5(C)CC/C(=N/O)C(C)(C)[C@@H]5CC[C@@]4(C)[C@]2(C)CC3)CC1`: the growth is 15.4% in experiment [1]; 28.3% in experiment [2]; 59.3% in experiment [3]; 70.4% in experiment [4]; 38% in experiment [5]; 39.6% in experiment [6]. Further, the growth in experiment [7] was 86.5%; in [8], 87.9%; in experiment [9] it was 73.2%.
Consider `CC1(C)CC[C@]2(C(=O)Nc3ccccn3)CC[C@]3(C)C(=CC[C@@H]4[C@@]5(C)C/C(=C/c6ccncc6)C(=O)C(C)(C)[C@@H]5CC[C@]43C)[C@@H]2C1`, for which the growth is 15.3% in experiment [1]; 9.45% (active) in experiment [2]; 91.6% in experiment [3]; 58.4% in experiment [4]; 10.3% in experiment [5]; 28% in experiment [6]. In addition, the growth in experiment [7] was -49.8% (active); in [8] it was 23.9%; in [9], 37.5%.
As for `Cc1cc2nc3c4cc([N+](=O)[O-])cc([N+](=O)[O-])c4n(CCN(C)C)c3nc2cc1C`, the growth is 57.2% in [1]; 65.6% in experiment [2]; 72.3% in experiment [3]; 68.2% in experiment [4]; 81.6% in experiment [5]; 77.1% in [6]. The growth in [7] was 92.4%; in experiment [8], 87%; in experiment [9] it was 98.6%.
Turning to `NCCNc1nc(-c2ccccc2)nc2nc(-c3ccccc3)oc12`, the growth is 70% in [1]; 71.6% in experiment [2]; 61.9% in [3]; 89.8% in experiment [4]; 70.3% in experiment [5]; 80.4% in experiment [6]. Besides, the values for the growth in experiment [7], in experiment [8] and in [9] were 89.2%, 99.9% and 103%, respectively.
As to `Brc1ccc(Cn2nnnc2-c2ccn(-c3ccccc3)n2)cc1`, the growth in experiment [1] is 83%; in experiment [2], 63.6%; in [3] it was 90.1%; in experiment [4] it was 78.9%; in experiment [5], 75.7%; in [6] it was 60.8%. In addition, the growth in experiment [7] was 74%; in experiment [8] it was 53%; in experiment [9], 95.3%.
`O=[N+]([O-])c1cccc(/C=N\Nc2ccccc2)c1`: the growth in [1] is 58%; in experiment [2], 80%; in experiment [3], 78.5%; in experiment [4], 95.5%; in [5], 83.4%; in experiment [6], 67%. For the same compound, the growth in experiment [7] is 92.5%; in experiment [8], 4.87% (active); in experiment [9], 103%.
With `COc1cc2nc(Cl)nc(Nc3cccc(C(=O)/C=C/c4ccc(Br)cc4)c3)c2cc1OC`, the growth in experiment [1] was 43.6%; in experiment [2], 68.4%; in [3], 76.6%; in experiment [4], 86.1%; in experiment [5], 80%; in experiment [6], 65.5%. For the same compound, the growth in experiment [7] is 91.6%; in experiment [8] it was 81.5%; in experiment [9], 92.7%.
Take `N=C(N)c1ccc(S(N)(=O)=O)cc1`: the growth in experiment [1] is 104%; in experiment [2], 105%; in [3], 96.1%; in [4], 99.1%; in experiment [5] it was 99.4%; in experiment [6], 98.4%. The growth in experiment [7] was 95.3%; in experiment [8], 99.2%; in experiment [9], 104%.
With `CC(=O)O[C@H]1CC[C@@]2(C)[C@@H](CC[C@@H]3[C@@H]2CC(=O)[C@@]2(C)[C@H]3C[C@@H](C3CCCC3=O)[C@@H]2C(C)=O)C1` (some centres not stated), the growth in [1] was 106%; in experiment [2], 95.6%; in [3], 97.4%; in [4] it was 94.2%; in experiment [5], 102%; in experiment [6], 93.1%. Moreover, the figures for the growth in experiment [7], in [8] and in experiment [9] were 108%, 91.6% and 113%, respectively.
`Cc1c(C)c2c(c(C)c1NC(=O)CCCCCCC(=O)O)CCC(C)(CCCC(C)CCCC(C)CCCC(C)C)O2` (configuration not stated): the growth is 55% in experiment [1]; 39.8% in experiment [2]; 93.9% in [3]; 101% in experiment [4]; 68.9% in [5]; 69.7% in experiment [6]. Besides, the growth is 81% in [7], 89.1% in experiment [8] and 96.1% in experiment [9].
